# Experimental data from PubChem BioAssay (NCI).
# Compounds without any hit were thinned out: in the full panel of roughly 83,000, 20% have a hit.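 Each cell line was grown in a 96-well plate and treated with one concentration of compound for 48 hours. Values below 10 were considered active.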 Unmarked numbers belong to inactive results. The source made the active and inactive calls.
# Test system: EKVX NSCLC
# Test: NCI-60 one-dose screen, 48 h (100 = growth as untreated, 0 = no growth, -100 = all killed)
# Conditions: 10 µM
# Procedure: Growth inhibition of the EKVX human Non-Small Cell Lung tumor cell line is measured as a screen for anti-cancer activity. Cells are grown in 96 well plates and exposed to the test compound for 48 hours. Compounds are tested at a single concentration, which is 10^-5 M for most compounds. The reported endpoint is percent growth (GI% or GIPRCNT), where numbers from 0 - 100% represent growth inhibition, and numbers from -100% - 0 represent cell death. For example, a value of 40 represents 60% growth inhibition. A value of 0 means no net growth occurred over the course of the experiment. A value of -40 indicates 40% of cells at the beginning of the experiment died by the end of the experiment. A value of -100 means all cells are dead at the end of the experiment.
# NCI-60 Human Tumor Cell Lines Screen was performed using the standard one-dose NCI protocol, which is described in more detail at https://dtp.cancer.gov/discovery_development/nci-60/default.htm.
# Compounds with GIPRCNT values below 10 were considered active. Activity score was based on GIPRCNT using the following formula: […]
# Score is 0 for GIPRCNT values of 100 or above, 50 for GIPRCNT values of 0, and 100 for GIPRCNT values of -100.
row,Compound,growth
1,Nc1ccn([C@@H]2O[C@H](COP(=O)(O)O[C@@H]3C[C@H](n4cc(F)c(=O)[nH]c4=O)O[C@@H]3COP(=O)(O)O[C@@H]3C[C@H](n4cc(F)c(=O)[nH]c4=O)O[C@@H]3COP(=O)(O)O[C@@H]3C[C@H](n4cc(F)c(=O)[nH]c4=O)O[C@@H]3COP(=O)(O)O[C@@H]3C[C@H](n4cc(F)c(=O)[nH]c4=O)O[C@@H]3COP(=O)(O)O[C@@H]3C[C@H](n4cc(F)c(=O)[nH]c4=O)O[C@@H]3COP(=O)(O)O[C@@H]3C[C@H](n4cc(F)c(=O)[nH]c4=O)O[C@@H]3COP(=O)(O)O[C@@H]3C[C@H](n4cc(F)c(=O)[nH]c4=O)O[C@@H]3COP(=O)(O)O[C@@H]3C[C@H](n4cc(F)c(=O)[nH]c4=O)O[C@@H]3COP(=O)(O)O[C@@H]3C[C@H](n4cc(F)c(=O)[nH]c4=O)O[C@@H]3COP(=O)(O)O[C@@H]3C[C@H](n4cc(F)c(=O)[nH]c4=O)O[C@@H]3COP(=O)(O)OCCOCCOCCOCCOCCOCCO)[C@H](O)C2O)c(=O)n1 (stereo not given in full),52%
2,CCOC(=O)Nc1ccc2c(c1)C(=O)N(CC)c1ccccc1O2,32.8%
3,COc1ccc(NC(=O)CCn2cnc3c(cc(-c4ccccc4)n3-c3ccccc3)c2=O)cc1,85.8%
4,CN(C)CCCN1c2ccccc2Sc2ccc(C(F)(F)F)cc21,43.4%
5,COc1ccc2nc(NC(=O)Nc3c(F)cccc3F)sc2c1,102%
6,CN(C1c2ccccc2Oc2ccccc21)S(=O)(=O)c1cc(Cl)ccc1Cl,57.7%
7,CCc1cc2n(n1)-c1ncc(C(=O)OC)cc1Oc1ccccc1-2,98.5%
8,COC(=O)[C@]12CC[C@@H](C)[C@H](C)[C@@H]1C1=CC[C@@H]3[C@@]4(C)C/C(=N\O)[C@H](O)[C@@]5(C)COC(=C45)C[C@@]3(C)[C@]1(C)CC2,-68.6% (active)
9,O=c1[nH]c(=O)n(C2C[C@@H](O)[C@@H](CO)O2)cc1F (stereo not given in full),70.7%
10,CC(=O)Nc1nc(C)c(C(=O)NNC=O)s1,101%
11,CC(C)(C)c1ccc(OCCCCCCN2CCNCC2)cc1,69.9%
12,COC(=O)[C@]12CC[C@@H](C)[C@H](C)[C@@H]1C1=CC[C@@H]3[C@@]4(C)CC(=O)[C@H](O)[C@@](C)(CO)[C@@H]4C(=O)C[C@@]3(C)[C@]1(C)CC2,3.1% (active)
13,Cc1nc2ccc(-n3c(-c4ccc(Cl)cc4)nc4ccccc4c3=O)cc2n1Cc1ccccc1,90.1%
14,CN1/C(=C\C(I)C(I)C2=[N+](C)c3ccccc3C2(C)C)C(C)(C)c2ccccc21 (stereo not given),7.21% (active)
15,COc1cc(N=C2C(=O)N(Cc3ccccc3)c3ccccc32)cc(OC)c1OC,101%
16,CCCCCCCCCCCCCC[n+]1ccc(C)cc1,-36.2% (active)
17,COc1ccc(Cn2cc3c(c2-c2ccccc2)CC(C)(C)c2cnoc2-3)cc1,38.7%
18,C[C@]12CC[C@H]3[C@@H](CCC4=CC(=O)CC[C@@]43C)[C@@H]1CC[C@@H]2c1csc(N)n1,23.6%
19,CCn1nc(-c2ccccn2)c2cccnc2c1=S,59.9%
20,O=S(=O)(NC1c2ccccc2Oc2ccccc21)c1cc(Cl)ccc1Cl,98.6%

row,Compound,growth
1,S=C(Cc1ccc(-c2ccccc2)cc1)N1CCOCC1,95.4%
2,Cn1c(=O)c2[nH]c(C(O)c3ccc(Cl)cc3)nc2n(C)c1=O (stereo not given),98.7%
3,COc1cc(OC)cc(-c2n/c(=C\c3c(O)[nH]c4ccc(OC)cc34)cc3c2=Nc2ccccc2-3)c1,96.6%
4,COc1ccc(Cn2cc3c(c2-c2cc(OC)c(OC)c(OC)c2)CCc2cnoc2-3)cc1[N+](=O)[O-],20.4%
5,CCCCNC(=O)Oc1ccc(/C(=C(\C)c2ccc(OC)cc2)c2ccc(OCCN3CCCCC3)cc2)cc1,68.3%
6,CCC(OC(=O)CC(C)C)c1ccccc1 (stereo not given),99.4%
7,CCCCCCCOc1cccc(/C=C2/C(=O)N=C3SCCCN32)c1,74.2%
8,COC1OC2COC(c3ccccc3)OC2C(=O)C1NC(=O)c1ccccc1 (stereo not given),79.5%
9,CCCCn1c(=O)[nH]c(N)c(C(c2ccc(Cl)cc2)c2c(N)[nH]c(=O)n(CCCC)c2=O)c1=O,48.6%
10,Cc1nc2cc(-n3c(-c4ccc(F)cc4)nc4ccccc4c3=O)ccc2n1Cc1ccccc1,55.9%
11,CCCCOCC(=O)NC(NP(=O)(N(C)C)N(C)C)C(Cl)(Cl)Cl (stereo not given),98.1%
12,O=C(/C=C/c1nnc2n(Cc3ccccc3)c(=O)c3c4c(sc3n12)CCCC4)c1ccccc1,92.4%
13,O=C(c1ccccc1)C(Nc1ccccc1)c1ccccc1 (stereo not given),86.2%
14,Cc1ccc(Cl)cc1Nc1nc(C(F)(F)F)ccc1C(=O)N/N=C/c1c(Cl)cccc1Cl,4.91% (active)
15,Cc1cc(C#Cc2ccccc2)ccc1-n1c(/C=C/c2cc(O)ccc2O)nc2ccccc2c1=O,-7.48% (active)
16,COCCOC(=O)NC(=O)Nc1ccc(/C(=N/O)c2ccc(Cl)cc2)cc1,29.6%
17,CC(=O)Nc1nc(C)c(C(=O)N/N=C/c2cccn2C)s1,103%
18,CCN(CC)CCCOC(=O)Nc1ccccc1Cl,108%
19,O=C(O)c1cc(C(F)(F)F)cc(C(F)(F)F)c1,105%
20,CCCCCCCCCCCCc1ccc(C(=O)/C=C/C(=O)O)cc1,99.9%
